Experimental findings from PubChem BioAssay (EPA / NIEHS) are described below.

Structures are written as SMILES. Results filed as inconclusive are left out. Activity calls are given as the source filed them. How the source made its calls: active means hit-call score of the fitted dose curve at least 0.9, where 1 is the maximum; inconclusive means response in the unintended direction; inactive means score below 0.9.

Assay [1] addresses human Tropomyosin Receptor Kinase A (TRKA), NTRK1 (gene 4914) (UniProt P04629). Briefly: NVS_ENZ_hTrkA: NovaScreen (NVS) Enzymatic Assay for human Tropomyosin Receptor Kinase A (TRKA) (AID 2283224). The method in brief:
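Compounds were screened at 25 uM in duplicate, then concentration series to a 50 uM top for those meeting threshold (e.g. 30% inhibition). Enzyme was recombinant human TrkA, incubated 1 h. Product formation was quantified by fluorescence after mobility-shift separation.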

Assay [2] has as its target rabbit Imidazoline 2 Central (I2C), CKB (gene 100009085) (UniProt P00567). In words: NVS_ENZ_rabI2C: NovaScreen (NVS) Enzymatic Assay for rabbit Imidazoline 2 Central (I2C) (AID 2283228). Put shortly: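 Rabbit brain membranes, cell-free; readout by filter-based scintillation counting 1.5 hours after dosing, loss of signal vs DMSO. Initial duplicate test at 25 uM, then concentration-response with 50 uM top concentration.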

For assay [3], the target named is human Vascular Endothelial Growth Factor Receptor 2 (VEGFR2), KDR (gene 3791) (UniProt P35968). In words: NVS_ENZ_hVEGFR2: NovaScreen (NVS) Enzymatic Assay for human Vascular Endothelial Growth Factor Receptor 2 (VEGFR2) (AID 2283230). Put shortly:
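Cell-free recombinant VEGFR2 kinase, fluorescent substrate with electrophoretic mobility-shift separation; read 1 h after dosing. Screened at 25 uM in duplicate, hits to concentration-response up to 50 uM; loss-of-signal versus DMSO.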

In assay [4] the target is bovine Dopamine Receptor (DR), Non-selective Binding, DRD1 (gene 281125) (UniProt Q95136). Briefly: NVS_GPCR_bDR_NonSelective: NovaScreen (NVS) G Protein-Coupled Receptor Assay for bovine Dopamine Receptor (DR), Non-selective Binding (AID 2283241). The procedure: NVS_GPCR_bDR_NonSelective is a biochemical, single-readout assay that uses extracted gene-proteins from Bovine striatal membranes in a tissue-based cell-free assay. Measurements were taken 1 hour after chemical dosing in a 48-well plate.NVS_GPCR_bDR_NonSelective is one of one assay component(s) measured or calculated from the NVS_GPCR_bDR_NonSelective assay. It is designed to make measurements of radioligand binding, a form of binding reporter, as detected with scintillation counting signals by Filter-based radiodetection technology.Data from the assay component NVS_GPCR_bDR_NonSelective was analyzed into 1 assay endpoint. This assay endpoint, NVS_GPCR_bDR_NonSelective, was analyzed in the positive analysis fitting direction relative to DMSO as the negative control and baseline of activity. Using a type of binding reporter, loss-of-signal activity can be used to understand changes in the binding as they relate to the gene DRD1. Furthermore, this assay endpoint can be referred to as a primary readout, because the performed assay has only produced 1 assay endpoint. To generalize the intended target to other relatable targets, this assay endpoint is annotated to the gpcr intended target family, where the subfamily is rhodopsin-like receptor. […]

In assay [5] the test system is guinea pig Muscarinic, Peripheral (Mperiperal) Receptor, Non-selective Binding, gene 100379235. In words: NVS_GPCR_gMPeripheral_NonSelective: NovaScreen (NVS) G Protein-Coupled Receptor Assay for guinea pig Muscarinic, Peripheral (Mperiperal) Receptor, Non-selective Binding (AID 2283250). Put shortly: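 Screened in duplicate at 25 uM, hits retested in concentration series to 50 uM max, using bladder membrane radioligand displacement from guinea pig. Filtration and scintillation counting 1 h post-dose, fitted relative to DMSO.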

Assay [6] deals with human Serotonin, 5-Hydroxytryptamine Receptor 5A (5HT5A), HTR5A (gene 3361) (UniProt P47898). In words: NVS_GPCR_h5HT5A: NovaScreen (NVS) G Protein-Coupled Receptor Assay for human Serotonin, 5-Hydroxytryptamine Receptor 5A (5HT5A) (AID 2283251). The method in brief: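 Membranes from HEK293 cells, radioligand binding read by filtration and scintillation after 1 h. Single-concentration duplicate testing at 25 uM, then concentration-response for actives; positive-direction fitting relative to DMSO.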

A short description of assay [7]: NVS_GPCR_bNPY_NonSelective: NovaScreen (NVS) G Protein-Coupled Receptor Assay for bovine Neuropeptide Y (NPY) Receptor, Non-selective Binding (AID 2283245). The method in brief:
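Displacement of radioligand from bovine hippocampal membrane receptors, read by filtration and scintillation counting after 1 hour. Concentration-response to a top of 50 uM followed a 25 uM duplicate primary screen. Loss of signal versus DMSO.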

rabbit Imidazoline 2 Central (I2C), CKB (gene 100009085), sequence (P00567 whole entry, looked up): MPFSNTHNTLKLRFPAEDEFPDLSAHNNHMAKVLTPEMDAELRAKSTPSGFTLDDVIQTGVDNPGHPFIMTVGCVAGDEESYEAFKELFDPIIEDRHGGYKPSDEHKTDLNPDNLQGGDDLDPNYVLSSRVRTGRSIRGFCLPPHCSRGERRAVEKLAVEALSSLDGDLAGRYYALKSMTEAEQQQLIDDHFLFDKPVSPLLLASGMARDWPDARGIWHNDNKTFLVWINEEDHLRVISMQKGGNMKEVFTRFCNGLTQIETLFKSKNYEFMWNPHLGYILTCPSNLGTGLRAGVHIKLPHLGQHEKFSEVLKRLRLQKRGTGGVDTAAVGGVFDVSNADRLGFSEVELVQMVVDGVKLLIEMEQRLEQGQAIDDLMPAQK
bovine Dopamine Receptor (DR), Non-selective Binding, DRD1 (gene 281125), sequence (Q95136 whole entry, looked up): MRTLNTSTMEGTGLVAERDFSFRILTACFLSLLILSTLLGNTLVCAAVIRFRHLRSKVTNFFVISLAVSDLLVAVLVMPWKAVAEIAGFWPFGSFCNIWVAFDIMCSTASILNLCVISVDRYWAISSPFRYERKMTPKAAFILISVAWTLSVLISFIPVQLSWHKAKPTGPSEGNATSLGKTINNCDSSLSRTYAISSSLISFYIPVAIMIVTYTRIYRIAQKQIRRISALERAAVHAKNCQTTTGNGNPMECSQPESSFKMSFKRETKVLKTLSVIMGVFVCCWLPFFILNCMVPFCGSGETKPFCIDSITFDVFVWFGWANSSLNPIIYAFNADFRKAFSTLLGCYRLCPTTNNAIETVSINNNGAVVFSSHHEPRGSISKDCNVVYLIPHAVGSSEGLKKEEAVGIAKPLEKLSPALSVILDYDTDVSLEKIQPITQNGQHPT
human Serotonin, 5-Hydroxytryptamine Receptor 5A (5HT5A), HTR5A (gene 3361), sequence (P47898 whole entry, looked up): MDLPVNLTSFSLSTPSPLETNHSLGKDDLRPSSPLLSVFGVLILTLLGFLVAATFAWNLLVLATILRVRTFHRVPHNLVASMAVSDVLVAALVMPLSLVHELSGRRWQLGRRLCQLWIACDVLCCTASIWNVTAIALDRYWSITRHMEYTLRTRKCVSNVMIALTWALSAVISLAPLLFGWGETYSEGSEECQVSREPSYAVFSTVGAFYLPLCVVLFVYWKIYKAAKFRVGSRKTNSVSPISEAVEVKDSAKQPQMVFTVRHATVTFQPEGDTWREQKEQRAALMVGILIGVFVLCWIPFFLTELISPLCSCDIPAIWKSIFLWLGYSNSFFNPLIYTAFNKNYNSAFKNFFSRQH
human Vascular Endothelial Growth Factor Receptor 2 (VEGFR2), KDR (gene 3791), sequence (P35968 whole entry, looked up): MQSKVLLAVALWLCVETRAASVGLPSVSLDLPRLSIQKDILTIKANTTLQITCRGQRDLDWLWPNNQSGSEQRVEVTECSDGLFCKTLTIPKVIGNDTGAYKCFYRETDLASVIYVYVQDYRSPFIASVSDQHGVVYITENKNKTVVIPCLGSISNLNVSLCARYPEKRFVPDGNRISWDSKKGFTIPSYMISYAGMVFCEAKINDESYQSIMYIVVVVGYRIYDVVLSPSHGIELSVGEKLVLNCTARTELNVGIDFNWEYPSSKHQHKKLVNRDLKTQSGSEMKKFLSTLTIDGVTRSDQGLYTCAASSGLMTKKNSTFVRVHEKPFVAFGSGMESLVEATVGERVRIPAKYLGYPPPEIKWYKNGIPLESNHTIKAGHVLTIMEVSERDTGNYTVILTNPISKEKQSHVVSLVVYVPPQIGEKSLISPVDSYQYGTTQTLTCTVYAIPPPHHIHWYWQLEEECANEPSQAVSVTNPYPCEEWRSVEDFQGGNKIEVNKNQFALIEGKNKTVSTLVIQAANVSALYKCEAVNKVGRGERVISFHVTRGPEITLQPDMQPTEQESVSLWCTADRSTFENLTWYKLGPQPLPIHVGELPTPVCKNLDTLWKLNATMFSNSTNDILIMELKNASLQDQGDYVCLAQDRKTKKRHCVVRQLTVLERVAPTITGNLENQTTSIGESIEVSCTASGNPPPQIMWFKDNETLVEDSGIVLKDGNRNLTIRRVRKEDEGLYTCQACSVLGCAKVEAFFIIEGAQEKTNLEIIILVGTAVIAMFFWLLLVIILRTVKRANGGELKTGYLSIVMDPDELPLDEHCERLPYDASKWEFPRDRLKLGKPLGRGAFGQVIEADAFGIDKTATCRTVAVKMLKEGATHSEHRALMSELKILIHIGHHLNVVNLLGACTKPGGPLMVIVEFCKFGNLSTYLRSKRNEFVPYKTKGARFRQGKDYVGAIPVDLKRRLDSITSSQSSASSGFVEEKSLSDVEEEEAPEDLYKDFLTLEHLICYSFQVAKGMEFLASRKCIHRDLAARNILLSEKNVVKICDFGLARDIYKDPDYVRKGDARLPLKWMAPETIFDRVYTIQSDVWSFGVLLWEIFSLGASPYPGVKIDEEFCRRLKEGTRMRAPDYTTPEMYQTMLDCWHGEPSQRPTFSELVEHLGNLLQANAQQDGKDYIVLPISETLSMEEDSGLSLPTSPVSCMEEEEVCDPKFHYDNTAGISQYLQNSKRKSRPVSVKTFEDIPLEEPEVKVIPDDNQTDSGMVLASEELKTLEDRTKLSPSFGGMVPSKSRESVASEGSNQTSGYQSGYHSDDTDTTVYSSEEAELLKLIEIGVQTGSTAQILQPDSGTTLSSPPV
human Tropomyosin Receptor Kinase A (TRKA), NTRK1 (gene 4914), sequence (P04629 whole entry, looked up): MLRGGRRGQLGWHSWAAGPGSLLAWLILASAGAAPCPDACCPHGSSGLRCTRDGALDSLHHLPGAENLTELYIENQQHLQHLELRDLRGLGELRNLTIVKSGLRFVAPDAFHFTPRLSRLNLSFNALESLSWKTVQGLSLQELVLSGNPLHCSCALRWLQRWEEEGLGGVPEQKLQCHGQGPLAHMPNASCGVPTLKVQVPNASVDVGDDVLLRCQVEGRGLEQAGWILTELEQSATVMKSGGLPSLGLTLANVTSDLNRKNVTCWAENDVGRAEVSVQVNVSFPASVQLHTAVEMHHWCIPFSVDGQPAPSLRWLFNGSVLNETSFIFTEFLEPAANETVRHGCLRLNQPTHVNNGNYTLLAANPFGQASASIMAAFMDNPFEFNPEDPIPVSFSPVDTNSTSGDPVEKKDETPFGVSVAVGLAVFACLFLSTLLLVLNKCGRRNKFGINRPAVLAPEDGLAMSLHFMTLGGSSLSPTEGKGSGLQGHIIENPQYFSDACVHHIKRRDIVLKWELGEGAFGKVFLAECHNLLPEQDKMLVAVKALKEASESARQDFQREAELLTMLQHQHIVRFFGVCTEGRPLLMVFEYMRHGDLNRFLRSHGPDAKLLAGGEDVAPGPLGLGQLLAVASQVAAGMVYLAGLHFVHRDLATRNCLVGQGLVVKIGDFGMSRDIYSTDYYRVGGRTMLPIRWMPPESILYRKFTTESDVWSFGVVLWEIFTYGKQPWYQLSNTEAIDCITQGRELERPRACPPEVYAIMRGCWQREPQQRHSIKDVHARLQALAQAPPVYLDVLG

A word on the AC50: it is the concentration at which the activity in the assay is half-maximal. With `O=C(c1ccc(OCCN2CCCCC2)cc1)c1c(-c2ccc(O)cc2)sc2cc(O)ccc12`, the AC50 was 25 µM (active) in assay [1]; 10.3 µM (active) in assay [2]; 3.07 µM (active) in assay [3]; 1.02 µM (active) in assay [4]; 5.18 µM (active) in assay [5]; 3.5 µM (active) in assay [6].
Regarding `CC/C(=C(\c1ccccc1)c1ccc(OCCN(C)C)cc1)c1ccccc1`, the compound was called inactive in assay [2] and in assay [4]. The AC50 was 22.9 µM (active) in assay [7], 19.1 µM (active) in assay [5] and 6.95 µM (active) in assay [6].
